Assay results published in PubChem BioAssay AID504329 (Southern Research Specialized Biocontainment Screening …, 2011).
The whole screen tested about 340,000 compounds, of which about 1,000 (0.29%) were called active. Cut-off read from the data, not from the text of the source: inconclusive = inhibition above about 27% without an active follow-up result; inactive = below that. A selection follows. Results with a measured potency or affinity are listed apart.

Assay: H1N1 influenza NS1A inhibitors, functional cell based assay (AID 504329)
Conditions: percent inhibition, at 12.5 µM, hits give high values

Row | Structure (SMILES) | inhibition
1 | O/N=C/c1ccc2cccc(O)c2n1 | 1.88% (inactive)
2 | O=[N+]([O-])c1ccc(/C=C/c2ccc3cccc(O)c3n2)cc1 | -0.58% (inactive)
3 | CCOc1ccc(OCCC(=O)NNC(=O)c2ccccc2Cl)cc1 | -2.63% (inactive)
4 | CCN(CC)CCNC(=O)c1cc(Sc2nnc(C)s2)nc2ccccc12 | -9.1% (inactive)
5 | COc1cc2[nH]c(=O)n(Cc3ccc(C(=O)NCCCN4CCC(C)CC4)cc3)c(=O)c2cc1OC | 4.01% (inactive)
6 | COc1ccc(N(CC(=O)NCc2ccc(Cl)cc2)S(=O)(=O)c2c(C)noc2C)cc1 | 6.25% (inactive)
7 | OC(CNCC(c1ccc(Cl)cc1Cl)c1c[nH]c2ccccc12)c1ccccc1 (stereo not given) | 5.5% (inactive)
8 | NCC(c1ccc(Cl)cc1Cl)c1c[nH]c2ccccc12 (stereo not given) | 7.89% (inactive)
9 | CC[C@]12C(=O)N(C)C[C@H]([C@@H]3C(=O)N(Cc4ccccc4)C(=O)[C@@H]31)N2C(=O)c1ccc(Br)cc1 | 1.57% (inactive)
10 | Cn1c(N=Nc2ccccc2)nc2ccccc21 | 3.98% (inactive)
11 | Cc1ccc(NCc2nc3ccccc3n2C)c(C)c1 | 1.58% (inactive)
12 | CN(C)c1ccc(N=Nc2nc3ccccc3n2C)cc1 | -12.4% (inactive)
13 | Cc1ccc(CNc2nc3ccccc3n2C)cc1 | -2.51% (inactive)
14 | C=CCn1c(C(O)c2ccccc2)nc2ccccc21 (stereo not given) | -2.4% (inactive)
15 | COC(=O)c1ccccc1NC(=O)c1cccc(NC(=O)C(C)C)c1 | -5.47% (inactive)
16 | Cc1ccc(Cl)c2c1NC(=O)C2(O)CC(=O)c1ccccc1O (stereo not given) | 1.71% (inactive)
17 | Cc1nn(Cc2ccc(F)cc2)c(Cl)c1/C=N/NC(=O)c1cccnc1 | 3.93% (inactive)
18 | CCCCNC(=O)C1CCCN1S(=O)(=O)c1cccc2nsnc12 (stereo not given) | -12.3% (inactive)
19 | O=c1c2c(-c3ccccc3)csc2ncn1/N=C/c1c2ccccc2cc2ccccc12 | 5.97% (inactive)
20 | CN(C)c1ccc(C=Nc2ccc(N(C)C)cc2)cc1 | 26.9% (inactive)
21 | Cc1ccc(C=Nc2ccc(N(C)C)cc2)o1 | 22.3% (inactive)
22 | CN1C(C(=O)NCCc2cccs2)CC2Cn3c(nc4cc5ccccc5cc43)C21 (stereo not given) | 1.77% (inactive)
23 | CSc1cccc(CN2CCN(CCc3ccccc3)C(CCO)C2)c1 (stereo not given) | -1.46% (inactive)
24 | O=C(c1ccco1)N1CCN(CCCCN2C(=O)c3ccccc3C2=O)CC1 | -6.16% (inactive)
25 | O=C(c1cc(-c2ccccc2Cl)on1)N1CCN(C(=O)c2ccco2)CC1 | 9.97% (inactive)

Row | Structure (SMILES) | inhibition
26 | O=C(c1ccco1)N1CCN(C2=NS(=O)(=O)c3ccccc32)CC1 | -26.1% (inactive)
27 | CN(CCO)c1cc(N2CCN(C(=O)c3ccco3)CC2)c2nonc2c1[N+](=O)[O-] | -1.02% (inactive)
28 | COc1ccc(C)cc1-n1nnnc1SCc1csc(C)n1 | -0.01% (inactive)
29 | O=C(Cc1ccc2c(c1)OCCO2)Nc1cc(C(F)(F)F)ccc1N1CCOCC1 | -15.4% (inactive)
30 | O=C(CC(O)(CC(=O)OCc1ccccc1)C(=O)OCc1ccccc1)OCc1ccccc1 | 10.3% (inactive)
31 | O=C1/C(=C\c2cccc(O)c2O)SC(=S)N1Cc1ccccc1 | 11.5% (inactive)
32 | O=C1/C(=C/c2ccc(O)c([N+](=O)[O-])c2)SC(=S)N1Cc1ccccc1 | 8.28% (inactive)
33 | O=C(c1ccncc1)C12CN3CN(CN(C3)C1)C2 | -2.7% (inactive)
34 | COc1cc(/C=N\NC(=O)CN2CCOCC2)ccc1OCC(=O)Nc1ccc(C)c(C)c1 | 0.68% (inactive)
35 | C/C(=N\N1CCN(Cc2ccc(Cl)cc2)CC1)c1ccc([N+](=O)[O-])cc1 | 1.56% (inactive)
36 | CC(O)(Cc1ccccn1)Cc1ccccn1 | 3.66% (inactive)
37 | CC(c1ccccn1)C(C)(O)C(C)c1ccccn1 (stereo not given) | -2.07% (inactive)
38 | COc1ccccc1N1CCN(Cc2ccc(OC)c(OC)c2OC)CC1 | 0.22% (inactive)
39 | COc1ccccc1N1CCN(Cc2cc3c(cc2Br)OCCO3)CC1 | 3.4% (inactive)
40 | COc1ccccc1N1CCN(Cc2cccc(OC)c2OC)CC1 | -12% (inactive)
41 | COc1ccccc1N1CCN(Cc2cccc(OC)c2O)CC1 | 0.66% (inactive)
42 | Cc1onc(COc2ccccc2O)c1Br | -2.44% (inactive)
43 | Cc1cccc(NC(=O)C2CCCN(S(=O)(=O)c3ccc4[nH]c(=O)ccc4c3)C2)n1 (stereo not given) | 5.77% (inactive)
44 | CC(C)C(NC(=O)c1ccc(C(C)(C)C)cc1)C(=O)NC1=NCCS1 (stereo not given) | 8.12% (inactive)
45 | c1cncc(-c2cnc3ccccc3c2)c1 | -4.39% (inactive)
46 | c1cc(-c2ccncc2)ccn1 | -1.52% (inactive)
47 | Oc1cncc(-c2cccnc2)c1 | -6.57% (inactive)
48 | CN(C)c1ccc(-c2cc(O)c3ncccc3c2)cc1 | 21.2% (inactive)
49 | CC1(c2nnc(-c3ccc(Cl)cc3)o2)CC(c2c(Cl)cccc2Cl)=NO1 (stereo not given) | -2.35% (inactive)
50 | Cc1ccc(NC(=S)NCc2ccccc2)c(C)c1 | -7.15% (inactive)

Row | Structure (SMILES) | inhibition
51 | O=C(Cc1ccccc1)Nc1cc(C(=O)c2ccccc2)ccc1N1CCOCC1 | -3.63% (inactive)
52 | COc1ccc(C(=O)NCCNc2nc3ccc(C)cc3cc2C#N)cc1 | -6.86% (inactive)
53 | CN(CC1CCCN(CCc2ccc(Cl)cc2)C1)C(=O)CC(F)(F)F (stereo not given) | -8.18% (inactive)
54 | Cc1ccc(CNC(=O)C2CCC(=O)N(CCc3ccc(Cl)cc3)C2)s1 (stereo not given) | -10% (inactive)
55 | COc1ccc(C(=O)NC(C)CCCC(C)(C)O)cc1OC1CCN(C(C)=O)CC1 (stereo not given) | -0.26% (inactive)
56 | Clc1ccc(-c2noc(COc3ccccc3)n2)cc1 | -0.74% (inactive)
57 | C/C(=N/NC(=O)CNC(=O)c1ccccn1)c1ccc([N+](=O)[O-])cc1 | -5.71% (inactive)
58 | C/C(=N\NC(=O)C(c1ccccc1)c1ccccc1)c1ccccn1 | -11.5% (inactive)
59 | CCOc1ccc(C(=O)NCCN2CCCCC2)c(OCC)c1 | -19.7% (inactive)
60 | Cc1ccc(NC(=O)CN(C)C(=O)c2ccc(NS(=O)(=O)c3ccc4[nH]c(=O)[nH]c4c3)cc2)cc1 | 2.9% (inactive)
61 | O=C(COC(=O)C12CC3CC(CC(O)(C3)C1)C2)NC(=O)NCc1ccco1 | -3.4% (inactive)
62 | O=c1[nH]c(=S)[nH]c2scc(-c3ccc(Br)cc3)c12 | -20.7% (inactive)
63 | CCn1c(C)nc2cc(C(=O)N/N=C/c3cccc(O)c3O)ccc21 | 0.31% (inactive)
64 | CCn1c(C)nc2cc(C(=O)N/N=C/c3cccc(OC)c3O)ccc21 | 5.9% (inactive)
65 | O=C(O)c1cc(-c2cccc3ccccc23)nc2ccccc12 | -1.69% (inactive)
66 | O=C(O)c1cc(-c2ccccc2)nc2ccccc12 | 1.29% (inactive)
67 | COc1ccc(C(=O)N2CCN(c3ncccn3)CC2)cc1[N+](=O)[O-] | -14.3% (inactive)
68 | O=C(NC(=S)Nc1ccc2oc(-c3ccncc3)nc2c1)c1ccccc1F | 1.17% (inactive)
69 | O=C(N/N=C/c1c[nH]c2ccccc12)c1ccc(Cl)cc1 | 3.88% (inactive)
70 | c1ccc(-c2nn[nH]n2)nc1 | -11.7% (inactive)
71 | c1ccc(-c2cnc(-c3ccccc3)nn2)cc1 | 10% (inactive)
72 | c1ccc(-c2ccncc2)nc1 | -0.28% (inactive)
73 | Clc1ccc(-c2cnc3ccccc3n2)cc1 | -9.76% (inactive)
74 | c1ccc(-c2nc(-c3ccccn3)nc(-c3ccccn3)n2)nc1 | 7.93% (inactive)
75 | Clc1ccc(OCc2nc(-c3ccccn3)n[nH]2)cc1 | 6.94% (inactive)

Row | Structure (SMILES) | inhibition
76 | c1ccc(-c2nnc(-c3ccccn3)s2)nc1 | -1.25% (inactive)
77 | c1ccc(-c2nc3ccccc3[nH]2)nc1 | 13.8% (inactive)
78 | COc1ccc(C(C)=O)cc1CN(c1ccccc1OC)S(=O)(=O)c1cccs1 | 13.1% (inactive)
79 | Cc1cc(C)nc(SCc2ccc(C(=O)N/N=C/c3ccco3)cc2)n1 | -4.36% (inactive)
80 | CCCNS(=O)(=O)c1cccc(C(=O)NC2CCCc3ccccc32)c1 (stereo not given) | -1.43% (inactive)
81 | Cc1ccc(C)c(SCC(=O)NC2CCS(=O)(=O)C2)c1 (stereo not given) | -12.1% (inactive)
82 | CCCCCCCCNC(=O)c1cnccn1 | -8.66% (inactive)
83 | CSc1nncc(-c2ccccc2)n1 | -2.08% (inactive)
84 | Nc1nc(N)nc(-c2ccccc2-c2nc(N)nc(N)n2)n1 | 21.3% (inactive)
85 | Nc1nc(N)nc(-c2ccccc2O)n1 | 1.67% (inactive)
86 | c1ccc(-c2ccccn2)nc1 | -0.49% (inactive)
87 | c1ccc(-c2nc3ccccc3nc2-c2ccccn2)nc1 | 0.35% (inactive)
88 | c1ccc(-c2n[nH]c(-c3ccccn3)n2)cc1 | -0.5% (inactive)
89 | c1ccc(-c2nc(-c3ccccn3)no2)cc1 | -0.45% (inactive)
90 | c1cc(-c2n[nH]c(-c3ccncc3)n2)ccn1 | -1.91% (inactive)
91 | CCN(CC)S(=O)(=O)c1ccc(N2CCOCC2)c(NC(=O)COc2ccccc2C)c1 | -22.8% (inactive)
92 | CCc1nc2ccccc2n1Cc1cc(=O)n2cc(C)ccc2n1 | -1.64% (inactive)
93 | CCOc1ccc(NC(=S)N2CCN(S(=O)(=O)c3ccccc3)CC2)cc1 | 24.8% (inactive)
94 | CC(C)(C)c1nnc(N/N=C/c2ccccc2)n(N)c1=O | -3.79% (inactive)
95 | CCc1nnc(N/N=C/c2cc(C)c(C)cc2C)n1N | -3.56% (inactive)
96 | CCc1nnc(N/N=C/c2ccccc2F)n1N | -9% (inactive)
97 | Cc1nnc(N/N=C/c2ccccc2O)n1N | 9.93% (inactive)
98 | CC(C)(C)c1nnc(N/N=C/c2ccc(Br)cc2)n(N)c1=O | -5.94% (inactive)
99 | CC(C)(C)c1nnc(N/N=C/c2ccc(O)cc2)n(N)c1=O | 6.15% (inactive)
100 | Cc1ccc(CN2CCC(n3nccc3NC(=O)CCOc3ccccc3)CC2)cc1C | -4.94% (inactive)
